An excerpt weighted towards active compounds, which were near 1.2% of everything screened.
GCN5L2 inh – inhibitors of human GCN5L2 histone acetyltransferase; hit rate 0.21% among 390,000; Potency, µM (top dose mostly 58.9 µM), usual class: inhibitors; Q92830; GCN5L2 HAT assay, ThioGlo1 CoA-SH fluorescence
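Enzyme at 20nM final was mixed with library compounds for 15 min at room temperature. Peptide H3(1-25) at 75uM, acetyl-CoA at 70uM and ThioGlo1 at 50uM were then added. Plates were read immediately and after 20 min (Ex340nm/Em540nm).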
VDR inh – blocks the human vitamin D receptor | hit rate 0.93% among 400,000 | P11473 | Potency, µM, hits mostly inhibitors | VDR-SRC2-3 peptide fluorescence polarization, 2 h | AID 504847
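Inhibition of the VDR/SRC2-3 peptide interaction is quantified by fluorescence polarization. Compounds (23 nl, pintool) incubate with the reagents for 2 hours at ambient room temperature.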
GoLoco inh red – RGS12 GoLoco-Gai1 interaction inhibition. Potency, µM (highest dose often 61.6 µM), most hits filed as inhibitors. P63096. AID 880. hit rate 0.44% among 230,000. Gai1:RGS12 GoLoco peptide FP, rhodamine, 10 min; active = well fitted inhibition curve with a large enough effect, not every such curve was filed as active; inactive = no such curve, though single readings can be large or run the other way; note: nearly all actives have a fitted effect of over 30% in size
Target sequence (P63096 whole entry, looked up): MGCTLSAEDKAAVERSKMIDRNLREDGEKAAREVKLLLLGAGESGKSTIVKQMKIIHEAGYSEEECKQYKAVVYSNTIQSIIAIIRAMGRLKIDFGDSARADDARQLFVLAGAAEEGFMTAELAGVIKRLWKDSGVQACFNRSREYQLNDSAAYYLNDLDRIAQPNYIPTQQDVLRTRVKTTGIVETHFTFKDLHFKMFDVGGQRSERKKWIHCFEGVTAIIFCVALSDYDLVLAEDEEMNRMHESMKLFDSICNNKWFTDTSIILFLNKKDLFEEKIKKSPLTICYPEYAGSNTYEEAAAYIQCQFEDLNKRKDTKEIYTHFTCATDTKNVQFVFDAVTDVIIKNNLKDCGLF
TRb SRC2 PPI – inhibitors of human thyroid hormone receptor beta-SRC2 interaction; P10828; TRbeta-SRC2 peptide binding, fluorescence polarization; receptor liganded with 1 µM T3; Potency, µM (doses to about 106 µM), actives largely listed as inhibitors; hit rate 0.065% among 280,000; note: nearly all actives have a fitted effect of over 50% in size
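Binding of a 20-amino-acid Texas Red SRC2 peptide (20 nM) to TRb ligand-binding domain (0.6 uM) with agonist T3 at 1 uM was followed by fluorescence polarization after a 5 hr room-temperature incubation.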
TR SRC2 fluor cs – counter-screen for TRb-SRC2 inhibitors: fluorescence interference; TRb/SRC2 Texas Red total fluorescence interference; Potency, µM (highest dose often 106 µM); hit rate 0.29% among 280,000; AID 1479; active = well fitted curve in either direction with a large enough effect; inconclusive = small, poorly fitted or top-dose-only effect
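Human TRb ligand-binding domain at 0.6 uM with 20 nM Texas Red SRC2 peptide in Tris buffer containing 1 uM T3 and 5% DMSO, incubated with compound 5 h at ambient temperature. Total fluorescence (555/632 nm) calculated as parallel + 2 × perpendicular.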
A number is an active result; [ ] = remark or other dose. Unless noted, calls come from the whole dose curve; as a rule, active = well fitted curve in the direction sought with a large enough effect; inconclusive = small, poorly fitted or top-dose-only effect, or another doubt; inactive = no such curve, though single readings can be large; an effect the other way counts as inactive or inconclusive.

Screening CC1=C(/C=C/C(C)=C/C=C/C(C)=C/C(=O)Nc2ccc(O)cc2)C(C)(C)CCC1 returned GCN5L2 inh inactive, VDR inh inactive, GoLoco inh red inactive, TRb SRC2 PPI inactive and TR SRC2 fluor cs inactive.
`COC(=O)[C@H]1C[C@@H]1[C@H](NC(C)=O)c1ccccc1` gave GoLoco inh red 1.3µM, TRb SRC2 PPI inactive and TR SRC2 fluor cs inactive.
Screening CC1=CC(C)(C)N(C(=O)CSc2nnc(N)s2)c2c(C)cc(C)cc21 returned GCN5L2 inh 4µM, VDR inh inactive, GoLoco inh red inactive, TRb SRC2 PPI inactive and TR SRC2 fluor cs inactive.
`COCC(=O)N1CCc2nc(-c3ccc(OC)cc3C)c3c(c2C1)CO[C@@H](c1ccccc1)C3` gave GoLoco inh red inactive[14.2 µM], TRb SRC2 PPI inactive[11.2 µM] and TR SRC2 fluor cs inactive[11.2 µM].
`O=C1COc2ccc(C(=O)NC3CC3)cc2N1` gave GCN5L2 inh inactive, VDR inh inactive, GoLoco inh red inactive, TRb SRC2 PPI inactive and TR SRC2 fluor cs inactive.
Screening CN(CCO)c1ccc(C=NNc2ccc([N+](=O)[O-])cc2S(=O)(=O)Nc2ccccc2C(=O)O)cc1 returned GCN5L2 inh inconclusive and VDR inh 79.4µM.
CCSc1ncc(Cl)c(C(=O)Nc2nc3ccc(OC)cc3s2)n1 was read as GCN5L2 inh inactive, VDR inh inactive, TRb SRC2 PPI inconclusive and TR SRC2 fluor cs 2.5µM[quencher].
Cn1c(=O)c([N+](=O)[O-])c(-n2cnc3ccccc32)c2ccccc21 was read as GCN5L2 inh inactive, VDR inh 20µM, GoLoco inh red inactive, TRb SRC2 PPI inactive and TR SRC2 fluor cs inactive.
O=C(COC(=O)C1CCC(=O)N1)Nc1ccccc1Br (configuration not stated) was read as GCN5L2 inh inactive, VDR inh 22µM, GoLoco inh red inactive, TRb SRC2 PPI inactive and TR SRC2 fluor cs inactive.
`CCc1nnc(NC(=O)CSc2nnc(-c3cc4ccccc4cc3O)n2CC)s1` gave GCN5L2 inh inactive, VDR inh inactive, GoLoco inh red inactive, TRb SRC2 PPI inactive and TR SRC2 fluor cs inactive.
Cc1ccc(-n2c(N)c(C(N)=O)sc2=S)c(C)c1 was read as GCN5L2 inh inactive, VDR inh 89.1µM, TRb SRC2 PPI inactive and TR SRC2 fluor cs inactive.
CCOC(=O)c1cnc2c(C)cc(C)cc2c1NCCCN1CCOCC1 was read as GCN5L2 inh inactive and VDR inh inactive.
Screening Cc1ccccc1-c1ccc2ncnc(N(C)Cc3ccco3)c2c1 returned GCN5L2 inh inactive, VDR inh 32µM and GoLoco inh red inactive.
Screening CC(=O)Nc1ccc(SCCN2CCN(CCc3ccccc3)CCC2=O)cc1 returned VDR inh 17.8µM, TRb SRC2 PPI inactive and TR SRC2 fluor cs inactive.
CCN(CC)Cc1cc(O)c(CN(CC)CC)cc1O was read as GCN5L2 inh inactive, VDR inh inactive, GoLoco inh red 7.9µM, TRb SRC2 PPI inactive and TR SRC2 fluor cs inconclusive.
For Cc1ccc(C2C3=C(CCCC3=O)Nc3[nH]c(=S)[nH]c(=O)c32)cc1 (configuration not stated) the results were GCN5L2 inh 22µM, VDR inh 89µM, GoLoco inh red inactive, TRb SRC2 PPI inactive and TR SRC2 fluor cs inactive.
Screening O=C(CCSC1=NCCCN1)c1ccc(F)cc1 returned VDR inh 70.8µM.
`O=C1NN(c2ccccc2)C(=O)/C1=C\c1ccc2c(c1)OCO2` gave GCN5L2 inh inactive and VDR inh inactive.
C[N+]1(CC(O)COCC2COc3ccccc3O2)CCOCC1 (configuration not stated) was read as GCN5L2 inh inactive, VDR inh inactive, GoLoco inh red 2µM, TRb SRC2 PPI inactive and TR SRC2 fluor cs inactive.
`CC(C)[C@@H](C)/C=C\[C@@H](C)[C@@H]1CC[C@H]2C3=CC=C4C[C@@H](O)CC[C@]4(C)[C@H]3CC[C@]21C` gave GoLoco inh red inactive[14.2 µM].
`CCOC(=O)C(C#N)=C1CCN(Cc2ccccc2)CC1` gave GCN5L2 inh inactive and VDR inh inactive.
Screening O=C(NCc1cccnc1)/C(=C/c1ccc(-c2cccc(C(F)(F)F)c2)o1)NC(=O)c1ccccc1 returned GCN5L2 inh inconclusive, VDR inh inactive, GoLoco inh red inactive, TRb SRC2 PPI inactive and TR SRC2 fluor cs inactive.
`Cc1ccccc1Oc1nc2ccccn2c(=O)c1/C=C(\C#N)C(=O)Nc1c(C)n(C)n(-c2ccccc2)c1=O` gave GCN5L2 inh inactive, VDR inh inconclusive, GoLoco inh red inactive, TRb SRC2 PPI inactive and TR SRC2 fluor cs inactive.
Screening CC1CCN2c3ccccc3CC3(C(=O)OC(C)(C)OC3=O)C2C1 (configuration not stated) returned VDR inh inactive.
O=C(O)CCCN1C(=O)/C(=C\c2ccccc2OCc2ccccc2)SC1=S was read as GCN5L2 inh inactive and VDR inh inactive.
`CCOC(=O)c1cnc2c(C)cc(C)cc2c1Nc1ccc(S(=O)(=O)Nc2ncccn2)cc1` gave GCN5L2 inh inactive, VDR inh inactive, GoLoco inh red inactive, TRb SRC2 PPI inactive and TR SRC2 fluor cs 35µM[quencher].
Screening O=C(O)c1ccccc1NS(=O)(=O)c1ccc(N/N=C/c2cccc(O)c2O)c([N+](=O)[O-])c1 returned VDR inh inactive.
Screening O=C(NCCCO)c1ccc2nc(-c3ccco3)c(-c3ccco3)nc2c1 returned GCN5L2 inh inactive, VDR inh 79µM, GoLoco inh red inactive, TRb SRC2 PPI inactive and TR SRC2 fluor cs inconclusive.
Screening O=c1nc(/C=C/c2cccn2-c2ccc([N+](=O)[O-])cc2)cc(C(F)(F)F)[nH]1 returned GCN5L2 inh inactive, VDR inh inactive, GoLoco inh red inactive, TRb SRC2 PPI inactive and TR SRC2 fluor cs inactive.
